From PubChem BioAssay AID504339 (National Center for Advancing Translational Sciences (NCATS), 2011) come the findings set out here.

Hit rate of the full screen: of about 390,000 compounds, about 17,000 (4.4%) were called active. Roughly 8% stayed inconclusive and do not appear here. For the sample, actives were picked, then their nearest neighbours and some compounds at random. Values without a mark were called inactive. The call rests on the fitted dose curve; in most records, active means well fitted inhibition curve with a large enough effect; inconclusive means small, poorly fitted or top-dose-only effect; inactive means no such curve, though single readings can be large or run the other way.
On the % scale 0 is the no-effect control and ±100 the full control effect; potency means the concentration at half of the fitted maximal effect.

In this assay the target is Lysine-specific demethylase 4A (Homo sapiens) (UniProt O75164). Description: qHTS Assay for Inhibitors of JMJD2A-Tudor Domain. Further: nearly all actives have a fitted effect of over 50% in size. As to conditions: AlphaScreen JMJD2A-Tudor / H3K4me3 peptide binding; series mostly up to 114 µM; activity change, negative = inhibition: at the top concentration.
Sequence of Lysine-specific demethylase 4A (Homo sapiens) (O75164 whole entry, looked up, the tested form may be a part): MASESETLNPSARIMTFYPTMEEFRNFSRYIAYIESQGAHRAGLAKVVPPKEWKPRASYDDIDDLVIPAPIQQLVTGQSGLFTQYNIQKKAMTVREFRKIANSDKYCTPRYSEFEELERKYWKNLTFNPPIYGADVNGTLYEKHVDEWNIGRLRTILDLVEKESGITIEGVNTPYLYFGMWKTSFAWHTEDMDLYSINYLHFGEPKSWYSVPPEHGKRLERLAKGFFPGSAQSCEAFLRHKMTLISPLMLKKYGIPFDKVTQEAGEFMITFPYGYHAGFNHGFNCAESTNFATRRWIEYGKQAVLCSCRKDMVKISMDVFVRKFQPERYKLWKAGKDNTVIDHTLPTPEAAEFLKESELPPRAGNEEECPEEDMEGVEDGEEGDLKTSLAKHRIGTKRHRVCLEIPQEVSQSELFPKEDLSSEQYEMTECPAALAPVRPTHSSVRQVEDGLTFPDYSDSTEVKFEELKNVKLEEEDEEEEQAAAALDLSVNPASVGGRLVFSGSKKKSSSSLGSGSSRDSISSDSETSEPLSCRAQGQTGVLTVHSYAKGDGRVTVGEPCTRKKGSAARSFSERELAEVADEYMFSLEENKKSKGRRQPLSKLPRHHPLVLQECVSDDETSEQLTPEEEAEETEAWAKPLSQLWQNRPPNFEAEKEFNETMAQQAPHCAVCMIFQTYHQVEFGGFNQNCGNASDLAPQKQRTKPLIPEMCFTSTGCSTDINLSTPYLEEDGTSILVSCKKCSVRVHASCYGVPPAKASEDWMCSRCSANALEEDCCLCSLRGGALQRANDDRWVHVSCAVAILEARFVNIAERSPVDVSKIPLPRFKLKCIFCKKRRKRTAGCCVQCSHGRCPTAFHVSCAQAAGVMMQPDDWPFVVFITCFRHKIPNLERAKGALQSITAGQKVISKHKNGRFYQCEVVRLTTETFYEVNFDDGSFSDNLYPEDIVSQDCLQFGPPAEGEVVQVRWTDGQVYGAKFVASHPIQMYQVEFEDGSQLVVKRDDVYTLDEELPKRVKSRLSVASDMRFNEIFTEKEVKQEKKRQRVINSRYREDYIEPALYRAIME
On to `O=C(c1cc2ccccc2s1)N1CCN(c2ccccn2)CC1`, for which the “activity change, negative = inhibition” value is -5.3%.
On the same count and under the same terms, the same measure for `O=C(Nc1cc(C(F)(F)F)ccc1Cl)c1cc2nc(-c3ccc4c(c3)OCO4)cc(C(F)(F)F)n2n1`: 0%; for `O=C(c1ccc(F)cc1)N1CCCC(C(=O)N2CCCCC2)C1` (stereo unspecified): -5.84%.
Turning to `COc1ccc(C2Nc3cccc(OC)c3C(=O)N2Cc2ccccc2)cc1COc1ccc(NC(C)=O)cc1` (stereo unspecified), the Potency was 56.2 µM (active).
`CCn1c2c(c(=O)n3ncc(C(=O)N4CCN(c5ccccc5)CC4)c13)CN(Cc1ccc(OC)cc1)CC2`: the “activity change, negative = inhibition” value is -16.6%.
As for `C#CCOCCOCCOCCNc1nc(N2CCN(C(=O)[C@H](CCC(=O)O)n3cc(C(N)CO)nn3)CC2)nc(N2CCN(C(=O)[C@H](Cc3ccc(O)cc3)n3cc(C(N)[C@H](C)CC)nn3)CC2)n1` (stereo partly specified), the Potency was 28.2 µM (active).
On to `COC(=O)c1ccc(NC(=O)c2cccc3c2C(=O)N(C2CCCCC2)C3)cc1`, for which the “activity change, negative = inhibition” value was -5.33%.
`COc1cc(OC)cc(C(=O)NCCCn2ccnc2)c1`: the “activity change, negative = inhibition” value was -4.79%.
On the same count and under the same terms, next, `Cn1cnnc1SCC(=O)Nc1ccc(N2CCOCC2)cc1`: -6.09%.
`O=C(CN1C(=O)/C(=C\c2ccc(C(F)(F)F)cc2)Sc2ccccc21)NCc1ccco1`: the “activity change, negative = inhibition” value is -13.2%.
As to `Cc1ccc(Oc2c(C(F)(F)F)oc3c(CN4CCCCC4)c(O)ccc3c2=O)cc1`, the “activity change, negative = inhibition” value is -11.8%.
As to `COC(=O)c1sccc1S(=O)(=O)N(CC(=O)Nc1ccc(C)c(F)c1)c1ccc(C)c(C)c1`, the “activity change, negative = inhibition” value was -22.7%.
Regarding `C/C=C(\C)C(=O)N1CC2(CC(c3cccc(NC(=O)CCCCC)c3)=NO2)C[C@@H]1C(N)=O` (stereo partly specified), the “activity change, negative = inhibition” value was -18.7%.
For `COc1ccccc1CNC(=O)C(=O)NCC(c1cccs1)S(=O)(=O)c1cccs1` (stereo unspecified), the “activity change, negative = inhibition” value is -17.5%.
The same measure, in the same setting: next, `CC(C)NC(=O)c1nn(-c2ccccc2F)nc1CO`: -10.1%.
Regarding `CC1Cc2cc(/C(O)=C3\C(=O)C(=O)N(CCN4CCOCC4)C3c3ccccc3F)ccc2O1` (stereo unspecified), the Potency is 39.8 µM (active).
For `COc1cccc(NC(=O)N2CCN(C(=O)c3nsc4ccccc34)CC2)c1`, the “activity change, negative = inhibition” value was 0%.
In the case of `CCOC(=O)C1CCCN(C(=O)Cn2ncc3c(C)n(Cc4ccc(F)cc4)c(C)c3c2=O)C1` (stereo unspecified), the “activity change, negative = inhibition” value was -21.8%.
Take `CCOc1cccc2cc(-c3cn4c(n3)sc3cc(C)ccc34)c(=O)oc12`: the “activity change, negative = inhibition” value was -17.3%.
Regarding `CCCn1c2ccccc2c2cnn(CC(=O)N(C)c3ccccc3CC)c(=O)c21`, the “activity change, negative = inhibition” value was -26.7%.
Consider `Cc1cc(C)c(NC(=O)CSc2nc3nccnc3c(=O)n2CCc2c[nH]c3ccccc23)c(C)c1`, for which the “activity change, negative = inhibition” value is -1.32%.
Take `CCN1CCN(CCNC(=O)c2ccc(/C=C3/Sc4ccccc4N(Cc4cccc(C)c4)C3=O)cc2)CC1`: the Potency is 50.1 µM (active).
With `COc1ccc(CC(=O)N/N=C(\C)c2ccccn2)cc1`, the Potency is 89.1 µM (active).
In the case of `O=C(CCn1c(=S)[nH]c2ccccc2c1=O)NCCCN1CCCC1=O`, the Potency was 17.8 µM (active).
Consider `COCCCNC(=O)c1c(NC(=O)c2cc(=O)c3cc(C)c(C)cc3o2)sc2c1CCCC2`, for which the “activity change, negative = inhibition” value is -1.74%.
On the same count and under the same terms, the same measure for `COc1cccc(C(=O)NCC(=O)OCc2cc(=O)n3ccsc3n2)c1`: -9.67%.
In the case of `COc1ccc(-n2c(=O)[nH]c3cc(C(=O)NCCc4ccc(OC)c(OC)c4)ccc3c2=O)c(OC)c1`, the “activity change, negative = inhibition” value is 4.2%.
Same read-out and setting: next, `CN(C)S(=O)(=O)N1CCN(c2ccc([N+](=O)[O-])cc2)CC1`: -14.7%; `Cc1ccc(NC(=S)N(CCCN2CCC(C)CC2)Cc2ccco2)cc1`: -28.5%; `CCc1ccccc1NC(=O)CSc1nc(C)c(C(=O)Nc2ccccc2)c(-c2ccc(Cl)cc2)c1C#N`: -16.3%.
As for `Cc1ccc(-c2ccc(CCC(=O)O)n2-c2ccc(C(N)=O)cc2)cc1`, the “activity change, negative = inhibition” value was -22.9%.
As to `Cc1ccccc1CNC(=O)Cn1c(C)c2cnn(-c3ccccc3)c(=O)c2c1C`, the “activity change, negative = inhibition” value is -6.71%.
Regarding `C#CC(C)(CC)NC(=O)Cn1nnc(-c2ccc(OCc3c(F)cccc3Cl)cc2)n1` (stereo unspecified), the “activity change, negative = inhibition” value is -20.5%.
For `COc1ccc(-c2cc(-c3nc(-c4cc(OC)c(OC)c(OC)c4)no3)[nH]n2)c(OC)c1`, the “activity change, negative = inhibition” value was -24%.
On to `CCOC(=O)c1ccc(N2C(=O)c3n[nH]c(C)c3C2c2ccc(O)c(OC)c2)cc1` (stereo unspecified), for which the “activity change, negative = inhibition” value was -19.7%.
On the same count and under the same terms, next, `O=C(NCc1ccc(F)cc1)c1ccc2nc(N3CCCCC3)sc2c1`: -13.4%; `Cc1ccccc1CN1CCC(CNC(=O)c2c(C)oc3ncnc(N4CCCCC4)c23)CC1`: -10%.
On the same count and under the same terms, the same measure for `CC(C)CC(=O)NC(=S)NNC(=O)c1cccc([N+](=O)[O-])c1`: -17.9%; for `O=C(Nc1ccc(S(=O)(=O)N2CCCCC2)cc1)C1CC(=O)N(c2ccc(F)cc2)C1` (stereo unspecified): -18.6%.
Same read-out and setting: the same measure for `Cn1nnc2c(N3CCN(c4ccccc4)CC3)ncnc21`: -9.42%; for `COc1ccccc1Cn1c(CO)nc2ccccc21`: -17.6%.
For `O=C(Cn1cc(C(F)(F)F)ccc1=O)N/N=C/c1ccc(Cl)cc1Cl`, the “activity change, negative = inhibition” value was -21.3%.
Regarding `Cc1[nH]c2ccc(S(N)(=O)=O)cc2c1C`, the “activity change, negative = inhibition” value was -20.5%.
Take `Cc1ccc(NC(=S)N(CCCN2CCCC2)Cc2cccn2Cc2ccc(Cl)cc2)cc1`: the Potency is 50.1 µM (active).
With `COc1ccc(NCc2nnc(SCc3ccccc3)n2-c2ccc(OC)cc2)cc1`, the Potency was 50.1 µM (active).
In the case of `N#Cc1ccccc1CN1C(=O)S/C(=C/c2cccn2-c2cccc(C(=O)O)c2)C1=O`, the Potency was 56.2 µM (active).
On to `O=[N+]([O-])c1ccccc1S(=O)(=O)Nc1cccc2cccnc12`, for which the Potency is 56.2 µM (active).
Turning to `CC1CCN(S(=O)(=O)c2ccc3c(c2)N(CC(=O)NCCc2ccccc2)C(=O)CO3)CC1`, the “activity change, negative = inhibition” value is -19.4%.
As to `CC1CCCN(S(=O)(=O)c2ccc3[nH]c(=O)cc(C(=O)NCCc4ccc(Cl)cc4)c3c2)C1` (stereo unspecified), the “activity change, negative = inhibition” value is -6.12%.
Turning to `O=C(Nc1ccc2nc(SCC(=O)N3CCCc4ccccc43)sc2c1)c1ccc(F)cc1`, the “activity change, negative = inhibition” value was -17.2%.
The same measure, in the same setting: the same measure for `Cc1ccc(/C=C/C(=O)Nc2cc(S(=O)(=O)N3CCCCCC3)ccc2OCC(F)(F)F)o1`: -8.97%.
